Experimental data published in PubChem BioAssay AID1779 (Sanford-Burnham Center for Chemical Genomics, 2009).
Out of some 290,000 compounds screened, about 160 (0.055%) were called active. Only a selection was taken, and actives are over-represented in it overall. A number with no mark means an inactive call. Cut-off read from the data, not from the text of the source: active = inhibition above about 50%; inactive = the rest.

These compounds were tested against Tyrosine-protein phosphatase non-receptor type 22 (Homo sapiens) (UniProt Q9Y2R2) (assay: PTPN22 lymphoid phosphatase activity blockers – biochemical, fluorescence intensity, uHTS (AID 1779;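 note: plate controls were vehicle with enzyme for no effect and no enzyme for full effect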)). Details: recombinant LYP phosphatase, at 11.5 µM, hits give high values.
Sequence of Tyrosine-protein phosphatase non-receptor type 22 (Homo sapiens) (Q9Y2R2 whole entry, looked up): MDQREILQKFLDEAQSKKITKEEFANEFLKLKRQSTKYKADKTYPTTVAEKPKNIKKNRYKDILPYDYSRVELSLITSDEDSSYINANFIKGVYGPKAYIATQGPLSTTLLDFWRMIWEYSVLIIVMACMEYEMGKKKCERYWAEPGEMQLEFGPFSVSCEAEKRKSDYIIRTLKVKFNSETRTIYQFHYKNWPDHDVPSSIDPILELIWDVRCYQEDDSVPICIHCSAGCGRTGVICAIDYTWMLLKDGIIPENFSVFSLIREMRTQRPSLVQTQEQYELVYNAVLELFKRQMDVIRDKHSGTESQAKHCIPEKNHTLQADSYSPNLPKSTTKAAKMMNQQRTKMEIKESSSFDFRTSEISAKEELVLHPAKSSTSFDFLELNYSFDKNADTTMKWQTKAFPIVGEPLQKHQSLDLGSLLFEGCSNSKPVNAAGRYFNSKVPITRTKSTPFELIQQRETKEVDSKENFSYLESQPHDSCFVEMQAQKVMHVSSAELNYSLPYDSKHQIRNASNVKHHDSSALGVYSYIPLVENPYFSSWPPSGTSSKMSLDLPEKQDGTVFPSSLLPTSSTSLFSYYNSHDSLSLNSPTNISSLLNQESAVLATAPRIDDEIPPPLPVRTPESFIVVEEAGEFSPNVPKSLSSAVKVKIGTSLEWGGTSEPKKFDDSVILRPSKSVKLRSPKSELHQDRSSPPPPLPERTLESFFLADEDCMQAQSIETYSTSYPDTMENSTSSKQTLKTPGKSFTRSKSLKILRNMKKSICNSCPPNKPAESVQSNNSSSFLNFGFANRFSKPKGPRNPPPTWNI
`CN(C)CC1CSCCC1(O)c1ccc(C(F)(F)F)cc1` (stereo not given) was tested, and the inhibition was -5.6%. In the case of `CCC(=O)N1CC(=O)Nc2ccc(F)cc2C1c1ccc(F)cc1` (stereo not given), the inhibition is reported as 1%. Compound `CCN(CC)C(=O)c1ccc2c(c1)C1C(Cl)C(Sc3ccccc3[N+](=O)[O-])CC1C(C(=O)O)N2` (stereo not given) has an inhibition of 6.1%. In the case of `CCn1nc(-c2ccccc2)nc2c(=O)n(C)c(=O)nc1-2`, the inhibition is reported as 60.7% (active). With `Cc1cc(OC(=O)c2cccs2)c2c3c(c(=O)oc2c1)CCCC3` the inhibition was 2.4%. `COCc1cc(C2SCC(=O)Nc3c2c(=O)[nH]n3C(C)C)ccc1OC` (stereo not given) showed an inhibition of -11.3%. With `S=P(Nn1cnnc1)(c1ccccc1)c1ccccc1` the inhibition was 0.6%. `CCn1nc(/C=C/c2ccccc2)nc2c(=O)n(C)c(=O)nc1-2` was tested, and the inhibition was 79.3% (active). With `O=P(Nc1ccccc1)(Nc1ccccc1)Oc1ccc(Cl)cc1` the inhibition was -4%. `Cc1ccc(-c2nc3ccccc3c(=O)n2-c2ncccc2C)cc1` gave an inhibition of -0.2%. For `CCOC(=O)C(O)(c1ccc(NC(=O)Oc2ccccc2)cc1)C(F)(F)F` (stereo not given), the inhibition was -3.1%. For `COc1ccc(-c2nn(CCC#N)cc2C(=O)Nc2ccccc2)cc1OC`, the inhibition was -8%. `CN1CC(C(=O)c2ccc(F)cc2)C(c2ccc(F)cc2)C1` (stereo not given) gave an inhibition of -5.4%. `Cc1cccnc1-n1c(C)nc2ccccc2c1=O` was tested, and the inhibition was 90.2% (active). Compound `CCOC(=O)c1c(C)n(CC(O)CN2CCOCC2)c2cc(Br)c(OC)cc12` (stereo not given) has an inhibition of -6.1%. In the case of `CC(=O)c1ccc2c(c1)C1C(Cl)C(Sc3ccccc3[N+](=O)[O-])CC1C(C(=O)O)N2` (stereo not given), the inhibition is reported as 51.4% (active). Work on `N=C1c2ccccc2CN1NC(=O)c1ccc(Br)cc1` yielded an inhibition of -5.9%. With `C=CCN1C(=O)NC(=O)C(Cc2ccc(OC)c(OC)c2)C1=O` (stereo not given) the inhibition was 3.4%. Compound `O=c1c2ccccc2nc(-c2cccs2)n1-c1ccccc1` has an inhibition of -10.4%. `CC(=O)C1C(=O)NC23CCCCC2C1c1ccccc1O3` (stereo not given) was tested, and the inhibition was 1.8%. In the case of `c1ccc2c(CN3CCOCC3)c[nH]c2c1`, the inhibition is reported as -8.9%. With `Cn1ncnc2c(=O)n(C)c(=O)nc1-2` the inhibition was 71.9% (active). Work on `CCN1CCN(c2ccc([N+](=O)[O-])cc2C=C2C(=O)NC(=O)NC2=O)CC1` yielded an inhibition of -8.1%. `c1nc2nc3c(c(N4CCNCC4)n2n1)CCCC3` was tested, and the inhibition was -3.9%. `CCOP(=O)(/C=C(\Cl)c1ccccc1)C(O)c1ccc(F)cc1` (stereo not given) was tested, and the inhibition was -5.3%. For `CCCCNC(=O)Nc1ccc(C(O)(C(=O)OCC)C(F)(F)F)cc1` (stereo not given), the inhibition was -8.2%. Compound `COc1ccccc1N1CCN(CCc2ccccc2)CC1` has an inhibition of -7.3%. `CC(=O)c1ccc2c(c1)C1C(Cl)C(Sc3ccccc3[N+](=O)[O-])CC1C(c1ccccc1)N2` (stereo not given) showed an inhibition of 6%. `COc1ccc(-n2c(/C=C/c3ccc(O)cc3)nc3ccccc3c2=O)cc1` gave an inhibition of -7.8%. Work on `Cc1cccnc1-n1c(-c2ccccc2)nc2ccccc2c1=O` yielded an inhibition of -1.3%. For `O=c1c2ccccc2nc(/C=C/c2ccccc2)n1-c1ccc(O)cc1`, the inhibition was 3.1%. In the case of `COc1ccc(-n2c(-c3ccccc3)nc3ccccc3c2=O)cc1`, the inhibition is reported as -9.9%. `CCCc1nc2ccccc2c(=O)n1-c1ccc(OC)cc1` gave an inhibition of 2.2%. Work on `C=CCC1C(=O)NC(=S)NC1=O` yielded an inhibition of 4.3%. `CCOC(=O)C(NC(=O)CCl)(Nc1ccc(C(O)(C(=O)OCC)C(F)(F)F)cc1)C(F)(F)F` (stereo not given) was tested, and the inhibition was 82.4% (active). In the case of `CCOc1ccc(-n2c(-c3cccs3)nc3ccccc3c2=O)cc1`, the inhibition is reported as 8.8%. In the case of `COc1ccc(C(=O)N2CCC3(CC2)OCCO3)cc1`, the inhibition is reported as -5%. With `CCn1nc(-c2cccs2)nc2c(=O)n(C)c(=O)nc1-2` the inhibition was 52.8% (active). With `Cc1nc2c(=O)n(C)c(=O)nc-2n(C)n1` the inhibition was 87.9% (active). `CCOC(=O)C(NC(=O)CC)(Nc1ccc(C(O)(C(=O)OCC)C(F)(F)F)cc1C)C(F)(F)F` (stereo not given) showed an inhibition of -6.6%.
